These binders were tested against EPS15 121-215, P42566.
EPS15 121-215, P42566, sequence (P42566 121-215): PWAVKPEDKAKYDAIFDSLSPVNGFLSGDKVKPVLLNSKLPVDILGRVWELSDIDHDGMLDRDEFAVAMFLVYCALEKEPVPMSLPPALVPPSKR

Selected by phage display, active:
HANPSNPFYEALSTPS [LMTK3, Q96Q04] confidence 4
NPFEDDFGAPKVGVAA [PYGO2, Q9BRQ0] confidence 2
MQDPFGGNPFTALLAG [UBQLNL, Q8IYU4] confidence 3
YPDRVTQNPFIPTFGD [GRIN2B, Q13224] confidence 3
DSASSNPFALPNSVTP [WDR59, Q6PJI9] confidence 3
YTNPFSDNHQSPFLEG [PRUNE2, Q8WUY3] confidence 2
VQEQFGGNPFATATTD [UBQLN3, Q9H347] confidence 4
QIMENPFVQSMLSNPD [UBQLN1, Q9UMX0] confidence 3
NPFWNVSTQPQQLPRP confidence 4
NPFLPSDSSKTSELHS [KIAA1549, Q9HCM3] confidence 2
PLSPGNPFSPGTPISP [WNK4, Q96J92] confidence 3
PLLTGVSSSTNPFRPQ [GNG5, P63218] confidence 3
NPFNEEPAETVSSSDT [PLEKHM2, Q8IWE5] confidence 2
AAGPSVASSTNPFQTN confidence 3
YSNNPFWNGVQTNPFL [SH3BP4, Q9P0V3] confidence 2
TPSEADRWLEEVSKSV [NUMB, P49757] confidence 3
SAVSSVVNKFNPFDLI [PCLO, Q9Y6V0] confidence 3
TQAPPLHTATTNPFLT [MLLT10, P55197] confidence 4
NPFTPDSLLLHSSGQA [WEE1, P30291] confidence 4
NPFNTPHLQLVHDGLG [SLC25A3, Q00325] confidence 2
NPFLTGLSAPSPTNPF [EPN3, Q9H201] confidence 3
LMNFLGDSNPFNLLRM [BCL11B, Q9C0K0] confidence 2
TPFGQVAAAGVSSNPF confidence 3
SSEVNIVNPFALESTI [SLC1A1, P43005] confidence 2

These binders were tested against CRK 124-198, P46108.
CRK 124-198, P46108, sequence (P46108 124-198): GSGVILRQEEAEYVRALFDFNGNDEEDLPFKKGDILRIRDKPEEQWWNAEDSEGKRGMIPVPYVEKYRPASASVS

Selected by phage display, active:
SSSPQLPPKPSIDLTV [CTTNBP2, Q8WZ74] confidence 2
DDTVEMPLPKKLKSVT [TPR, P12270] confidence 2
TQPPPHLPTKLVIRHG [BICRA, Q9NZM4] confidence 3
ELPVSPEIPPRKSQYL [IL31RA, Q8NI17] confidence 2
SSSAHLPPKDRPVTVF [MYO9A, B2RTY4] confidence 2
ESVAYHAQNNPPVPPK [ADNP, Q9H2P0] confidence 2
PPLPEKFVVKGVVDRF [SNX30, Q5VWJ9] confidence 3
PTLPPKGLAGPPASPG [KIAA1522, Q9P206] confidence 3
PHSSPPPLPAKASRQL [PHLDB1, Q86UU1] confidence 3
PPEPLLPLKAPATQPH confidence 2
NTQPPLPFKEAHVSGH [ZNF804A, Q7Z570] confidence 4
GPRLPPRQPTVASPAE [SATB1, Q01826] confidence 2
VELAPILPAKKQGGRP [NPM3, O75607] confidence 4
SMELLPPELPPRIPIE [SH2B1, Q9NRF2] confidence 4
PLPPPKEVINGNIKTV [EIF3G, O75821] confidence 3
ELWKVPLPPKNITAPS [TNRC6A, Q8NDV7] confidence 3
PRPPELPQKRLKTLDA [WDR83, Q9BRX9] confidence 4
IEAKDLPAKKKYLAEL [DAB2IP, Q5VWQ8] confidence 2
TPPPPSMPHKERYFDR [ADD3, Q9UEY8] confidence 2
PSAPQLPPRDSPRALM [PPARGC1B, Q86YN6] confidence 2
PQLLPKTSPQSAPPSS [FAM205A, Q6ZU69] confidence 4
KPMLPAKFGQPQGSPA [SIM2, Q14190] confidence 2
FSMQEPMVPAKLGTQA [PPFIA4, O75335] confidence 3
NDNSEYVPMLPGKFLG [IRS4, O14654] confidence 3
MLGPAIPPKATPEPAI [C6orf132, Q5T0Z8] confidence 3
SQEALPPKKRDLPVTS [ATXN1L, P0C7T5] confidence 3
LKAIPASSSAPPLPPK [FAM110B, Q8TC76] confidence 4
SSALAATLPTLPAKVY [NCF4, Q15080] confidence 2
PGLQAPPLPPRVGLPT [VPS37B, Q9H9H4] confidence 4
ADLPPKLQKMAGGAAR [KCNJ3, P48549] confidence 4
VQDIQPALPTKGEVLL [IVL, P07476] confidence 4
APPLPPREPPSKAAQE [ZNF516, Q92618] confidence 2
LMDISPFLPEKGLPST [MTCL1, Q9Y4B5] confidence 3
NVLNESPVQLPPLPPR [SCIMP, Q6UWF3] confidence 3
FPPLPEKAAALESAQE [HDLBP, Q00341] confidence 3
IPASPGQAAPLLPKKG [NUAK2, Q9H093] confidence 2
GVPALPVKNLNGTGPV [DTX1, Q86Y01] confidence 3
TPVAIATQLPPKVSAA [EP400, Q96L91] confidence 2

Reference: paper PMC8769072, “Proteome‐scale mapping of binding sites in the unstructured regions of the human proteome” (Molecular Systems Biology, 2022)
